The supplement of paper PMC3334620
Whole data set: some 33,000 sequences, median “E-score (-0.5 to 0.5)” near -0.01, cut for the highest 2% near 0.26. This is one part of a sample in which the highest values are shown more often than they occur.

biological target: Ste12 (UniProt P13574); test: PBM E-score (8-mer binding enrichment) (E-score (-0.5 to 0.5)); higher = stronger / more preferred TF binding; conditions: protein concentration: 200 nM; construct: GST-DNA-binding domain
Procedure: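 Universal 'all 10-mer' protein binding microarrays (Agilent AMADID 015681) probed with GST-tagged S. cerevisiae TFs (full-length or DBD) made by in vitro transcription/translation (PURExpress), about 100-200 nM. Bound TF was detected with fluorescent anti-GST. Each ungapped 8-mer (which stands for itself and its reverse complement) is scored by the PBM enrichment score (E-score), a modified Wilcoxon-Mann-Whitney statistic from -0.5 to +0.5, computed with the Universal PBM Analysis Suite. Scale: above 0.35 generally sequence-specific binding.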

Chain of UniProt P13574 (P13574 whole entry, the tested form may be a part): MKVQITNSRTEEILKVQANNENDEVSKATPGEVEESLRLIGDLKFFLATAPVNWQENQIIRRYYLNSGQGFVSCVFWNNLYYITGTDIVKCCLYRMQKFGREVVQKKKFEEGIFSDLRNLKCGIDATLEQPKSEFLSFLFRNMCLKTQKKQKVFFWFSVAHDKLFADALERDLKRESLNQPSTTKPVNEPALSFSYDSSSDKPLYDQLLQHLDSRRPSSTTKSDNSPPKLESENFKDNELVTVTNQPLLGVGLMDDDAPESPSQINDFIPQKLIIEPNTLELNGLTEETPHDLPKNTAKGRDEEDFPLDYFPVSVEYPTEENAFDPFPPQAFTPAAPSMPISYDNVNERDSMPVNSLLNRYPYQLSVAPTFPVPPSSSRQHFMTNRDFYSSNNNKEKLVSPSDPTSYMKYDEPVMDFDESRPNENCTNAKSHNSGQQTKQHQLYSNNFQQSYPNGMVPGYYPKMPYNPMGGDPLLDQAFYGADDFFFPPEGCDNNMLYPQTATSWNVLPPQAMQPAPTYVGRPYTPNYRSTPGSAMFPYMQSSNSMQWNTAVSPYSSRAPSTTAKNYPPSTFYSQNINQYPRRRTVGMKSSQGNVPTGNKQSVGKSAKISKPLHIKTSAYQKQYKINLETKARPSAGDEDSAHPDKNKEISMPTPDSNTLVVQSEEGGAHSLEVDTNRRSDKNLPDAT

Sequence | PBM E-score
GCTTGAAA | 0.198
AAAACCGC | 0.0403
CAACACGC | -0.247
AAATTCTA | 0.0535
ATTTCGAA | 0.253
CACCACTC | -0.164
AGGGAGGG | 0.305
GTTCAAAA | 0.107
ATGAAAAC | 0.349
AGTTTCGC | 0.184
ACATTAAA | 0.196
AGATCGTG | 0.0231
GAAACATC | 0.355
AATAGTCA | -0.0559
ATCAGCCA | -0.0331
AGTGTTTG | 0.245
CGAACGAC | -0.034
ACAAAAAA | 0.311
AAAGCAAA | 0.148
CTTCACAA | -0.0638
AATAAATA | 0.21
AACGAAAT | 0.169
AGAACAAA | 0.312
CCGGCTAC | 0.0776
AGCGGGGA | 0.111

Sequence | PBM E-score
GAAACAAA | 0.345
CTAAAATA | 0.181
CCGTTTTA | 0.304
AATGATAG | 0.194
AAAACACA | 0.198
AAGTAAAT | 0.261
ACATCTTC | 0.261
ATTATTTG | 0.106
GTGTGAAC | 0.169
GGAAAAAA | 0.309
ATAACCAA | 0.294
AAAAGTGG | 0.139
ACGGAGTG | -0.043
CTTTGAAC | 0.0927
CTACGCTC | -0.00605
GCCTCCCA | -0.104
TGTGTGAA | 0.284
CTACCCTC | -0.0776
AACAGGGC | 0.0987
CCGCGCGA | 0.169
ATGTTTCG | 0.366
AAATATGT | 0.226
GGCCCCAC | -0.181
GAAGGCTC | -0.209
GTCACTAA | 0.0793

Sequence | PBM E-score
TGTTGAAA | 0.311
TTCCGAAA | 0.264
CGCTTGCC | -0.062
ACGCTGCC | -0.108
AAAATAAA | 0.286
CTATTTTA | 0.232
ATAGAAAC | 0.189
CCGAAAAA | 0.269
ATTTTAAC | 0.19
AAATTTTG | 0.0681
AAAAATTA | 0.326
GGTCCTTA | 0.0224
CTGTAGTA | 0.186
CAAAAAAC | 0.298
GATGAAAC | 0.494
AGAAAAGC | 0.127
CACTGAAC | 0.0627
AAACATGA | 0.321
AGTCCCAC | -0.133
GTTAAAAA | 0.291
GATCAAAA | 0.194
CGTGAAAC | 0.364
AAAGTCGT | -0.0472
CGTTAGGC | -0.0275
AACTTAAA | 0.186

Sequence | PBM E-score
AACCAAAA | 0.324
TAGTTTCA | 0.36
AAAAAAGA | 0.182
GCCCACAC | 0.0974
GCAGGTAA | 0.0649
GCCGCGGA | 0.0303
CCTGTTAC | 0.151
AAATCTTC | 0.0263
CAAATTAA | 0.203
TACTGGAA | 0.182
GTTCGCTA | -0.0318
AAAAGGAA | 0.188
ATAAACCC | 0.211
ACCTAAAT | 0.11
AGTGAAAT | 0.0994
AATACAAA | 0.265
CAAACGTA | -0.052
ATCAAAAG | 0.0655
ACCTATGA | -0.21
CACACTTC | 0.00873
ATCCTTTG | 0.0895
AACTGTAA | 0.328
ACTAAAGC | 0.0971
CTAAAAAC | 0.023
ATTGTTAC | 0.297

Sequence | PBM E-score
GATTGAAA | 0.243
ACGATCGA | -0.106
CCTAATGA | 0.13
GCCCCGCA | -0.112
AACCACTA | -0.00019
TGAAAGAA | 0.131
TAACCCAA | 0.182
TACTGAAA | 0.358
TACTCCCA | 0.056
ATCGAGCC | -0.0583
AAACGAAA | 0.248
GCCTCAGC | -0.226
CGAGGTAC | -0.0522
CTGATCAC | -0.0885
TCGGAAAA | 0.275
ATTGAGAA | 0.277
ACTGTTTC | 0.289
CCGCACCC | 0.222
TAAACTTA | 0.168
CAAAAATC | 0.123
CCGTCGCA | 0.176
AAATTTAG | 0.169
ACGTCTAC | -0.118
ATGGTTTG | 0.0887
GTTAAAGA | 0.0582

Sequence | PBM E-score
CGGCATAA | -0.0029
AGTATGGG | -0.0937
AGGATGAA | 0.128
GAATGAGC | -0.0246
CGGAAAAG | 0.0439
GATCTGAA | 0.0323
ATTAATTG | 0.237
AAAGTTTA | 0.199
CGTGTTGC | 0.0401
TAAACAAA | 0.244
GAATTCTA | 0.107
GAGGTAAA | 0.334
CTTGTTTC | 0.375
AAATCTAC | 0.151
GCCCGATA | -0.0773
GCTAACCC | -0.192
CAACGATA | 0.0594
GGTGTTGA | -0.0828
CGTAGAAA | -0.0538
CACACCAG | 0.0883
CTCCCCTA | -0.0541
CCAAACCA | 0.0357
GCCACCCA | -0.106
CCAATCCG | 0.281
AAAATCTC | 0.119

Sequence | PBM E-score
GTAGCCAC | -0.27
CTTTCTTA | 0.0052
ACTTGGAT | 0.0871
GTGTTTTA | 0.405
ACACCATG | -0.108
CAAACGCA | -0.133
TCCCTCCA | -0.191
CGCCTCTA | -0.0334
ATATTAGA | 0.0159
CAAACAAC | 0.223
CAAATAAC | 0.283
GTCGCGAA | -0.0274
AAAGTTGA | 0.111
GTAAAATA | 0.131
GCGCCGGA | -0.0097
CTTTGCAC | -0.0246
ATTATTTA | 0.281
AAGGGAGT | -0.232
GATCAACA | -0.0858
ACCAAAGA | 0.158
TACCTATA | 0.106
CTAACGAA | 0.11
AAATAAAT | 0.169
CTAATAAA | 0.145
ACTTACCT | -0.0503

Sequence | PBM E-score
CATGGATC | -0.0524
AAAGTCGC | 0.282
CTGGGCAA | -0.0128
GCGATTTA | 0.0399
AAAGAATC | 0.136
ATGTTTAG | 0.214
GTAGAAAC | 0.0517
CTTTGAGA | 0.114
CAATCCGG | 0.273
TCGGTACA | 0.0794
GACGCACC | -0.00732
AGGGAGGC | -0.122
CGCCAACA | -0.0261
AAACACCT | 0.104
AATCGCCG | -0.0024
AATATATG | 0.143
ATATTATC | 0.181
CATTTATA | 0.189
GAAAAGCA | 0.0143
CATTTTAG | 0.267
CGCTGAGC | -0.154
CCGAAAAC | 0.0124
GGATTTAA | 0.243
GCGGTCAA | -0.0277
CTTTCATA | 0.205

Sequence | PBM E-score
AAAAAAAC | 0.331
GCACTCCA | -0.161
ACTTTCAC | 0.139
ACTATAAA | 0.241
TTGTAAAA | 0.315
CACTGAAG | -0.03
GACGTCAC | -0.136
TAATATAA | 0.287
ACGCTGAC | -0.194
AAACGTGA | 0.312
CCATTTCG | -0.219
TCAAAAAA | 0.32
ATTAATAC | 0.263
ATAATTAT | 0.195
CTGTGCAA | -0.101
CCCTGACA | -0.0188
ACATAGCA | -0.115
CATTAAAC | 0.191
CTATTAAA | 0.219
CTTATTTA | 0.171
ATGATAAA | 0.209
CAATGCAC | -0.042
CTATCAAA | 0.186
TCCTCCCA | -0.0691
ATTAAAAT | 0.32

Sequence | PBM E-score
CACAACTA | 0.153
ACAACAAA | 0.152
ACCCGTCC | -0.0354
GCAGAGGC | -0.185
GGCGCAAA | 0.218
TCGATACA | 0.19
GAAATATA | 0.284
AAAATATG | 0.241
GGTAGAAC | -0.101
GATACAAA | 0.134
CATACCAA | -0.0054
CTAAAACA | 0.355
AGGATTGC | -0.025
AATAAAAT | 0.183
AATGGCCT | -0.00519
ATACGTTG | -0.0291
ATGTTTCA | 0.493
GAAGGTTA | -0.115
TTCAAGAA | 0.247
TAAAACGA | 0.134
TTAAAAAA | 0.294
ATTAAACG | 0.155
AATAGTTG | 0.255
ATCCAATG | -0.165
CCGGTTTA | -0.00824

Sequence | PBM E-score
CCATCTCA | -0.0464
TACTATCA | 0.13
AAAGTACC | -0.0428
GTTATGAA | 0.221
CGCCATAA | -0.108
ACTGTGAT | -0.0243
ATCGAGTA | -0.0649
GGATTAAA | 0.274
CTAGGAAA | -0.0731
GTGTGAAA | 0.307
TACAAATA | 0.218
ATGAGGTC | 0.0263
CTTGAAAG | -0.0999
ATTAAAAG | 0.137
AGCGTTTC | 0.294
AACCCGCC | 0.0991
AACAGAGT | 0.173
AAAAGTGT | 0.0304
AATGATAA | 0.263
AAGGCGGC | -0.0929
CACTCCAG | -0.019
GATTCGAC | 0.12
CAATACAG | -0.115
AGAGAGGG | -0.255
GCAATCAA | 0.0398

Sequence | PBM E-score
AATACAAT | 0.0948
ATGAGACC | -0.144
AAATATAA | 0.224
GGTTAAAA | 0.256
CATGAAAC | 0.484
ACCATCGC | 0.0245
ATGATTGC | 0.146
CAATCCGC | 0.0698
CCTTATTA | 0.187
CCCTCCTC | 0.0435
GAATTTCA | -0.0538
ATACATAA | 0.21
ATTGAAAT | 0.233
ATTTATTG | 0.0911
AACAATAA | 0.301
ATCGTTTG | 0.0575
GTGTTCGA | 0.0597
ATGTAATA | 0.217
ATGTCTTA | 0.134
CACAAGGG | -0.194
CTCACAGA | 0.00059
GATAGATC | -0.194
CCCTCCCA | 0.33
AGAGTTCA | -0.222
CGTTCGCA | -0.119

Sequence | PBM E-score
AATGAAAA | 0.292
CTGTCTCA | 0.158
GGTGAAAC | 0.463
ACCACCCG | -0.106
CTGTTTCA | 0.484
TAAGCTCA | -0.18
AATGGGCT | -0.092
AGCAGTTG | -0.126
CAGTAGGG | -0.176
GGTTTTCA | 0.311
GGTGGGGA | 0.318
CGAGGCCG | -0.158
GCACCAGC | -0.101
CTGAAAAA | 0.0763
CACGGGCG | 0.00735
CGGTGGGA | 0.033
CAATCATC | -0.0782
ATAAAAGA | 0.0538
CTTTAAAC | 0.0682
ATGTTTGC | 0.0377
ATCATAAG | 0.0492
GGGAGAAC | -0.0492
GCCTGTTA | 0.00489
ATGGGAAT | -0.202
AAAAAGCA | 0.108

Sequence | PBM E-score
CTGTTGGA | 0.0959
ATTTTTAC | 0.207
CTCTGAAA | 0.294
GCATTTAA | 0.12
GCCTTCCC | -0.0772
CGGGTTTA | 0.304
CGTATCAA | 0.088
CCTTTTCA | -0.0167
GATGGTAA | 0.0297
AATGTCAT | 0.0301
CTATATAA | 0.174
ATGAAAAA | 0.305
TGACCTCA | -0.0719
CGTATAAA | 0.263
CCCTGTTC | -0.243
TCATTTCA | 0.242
GAGGGCCA | 0.0172
AGTGGAAA | -0.0995
CTTGAACC | -0.0679
ACACTGTC | -0.0374
